# Data from PubChem BioAssay.
# Calls of active or inactive are those of the source. Unless noted, the rule behind the calls is not given here.
# Tests used:
# [1] = system: Wnt5a (protein binding on small-molecule microarray); assay: small molecules binding Wnt5a protein – biophysical, small-molecule microarray, 635/667 nm fluorescence, primary screen (AID 1142); conditions: 635 nm fluorescence, higher = more signal;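 note: fluorescence read at 667 nm with signal to noise per printed feature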
# [2] = ATP-based viability of Huh7 replicon cells – cell-based, CellTiter-Glo luminescence, basal, 48 h, cytotoxicity control for HCV replication inhibitor project, primary screen (AID 1143); conditions: higher = more signal, called active from +8 up or from −8 down;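 note: Huh7 hepatoma cells carrying a hepatitis C replication reporter with no stimulus; test concentration not given here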
# [3] = Pseudomonas biofilm growth suppression – PAO1 strain, BacTiter-Glo luminescence, LB-PBS, primary screen (AID 1144); conditions: P. aeruginosa PAO1 biofilm, 12 h, higher = more signal
# [4] = basal CRE-LacZ reporter activity in PC12 – cell-based, unstimulated, primary screen (AID 1145); conditions: no forskolin, luminescence, 4.5 h, higher = more signal, called active from +8 up or from −8 down
# [5] = forskolin-driven CRE-LacZ activity in PC12 – cell-based, CRE-LacZ reporter, forskolin-stimulated, primary screen (AID 1146); conditions: luminescence, 4.5 h, higher = more signal, called active from +8 up or from −8 down;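 note: PC12 cells with 6xCRE LacZ reporter stimulated by forskolin 10 µM; beta-galactosidase reporter signal reflecting CREB driven transcription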
# [6] = biological target: Streptavidin (Streptomyces avidinii) (UniProt P22629); assay: compounds binding control protein streptavidin – biophysical, small-molecule microarray, 635/667 nm fluorescence, artefact control for SMM compound annotation, primary screen (AID 1147); conditions: higher = more signal;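 note: signal reflects streptavidin binding to arrayed compounds as a control protein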
# [7] = probe aInhba binding on compound microarray – biochemical, small-molecule microarray, 635/667 nm fluorescence, primary screen (AID 1148); conditions: higher = more signal;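 note: score merges 667nm spot fluorescence with signal-to-noise for antibody binding to printed compounds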
# Torsin-1A (Homo sapiens) [8] = biological target: Torsin-1A (Homo sapiens) (UniProt O14656); assay: TOR1A wild-type binding on microarray – cell lysate, small-molecule microarray, lysate, 635/667 nm, primary screen (AID 1149); conditions: COS7 hTOR1A-WT lysate, 635 nm fluorescence, higher = more signal
# Torsin-1A (Homo sapiens) [9] = biological target: Torsin-1A (Homo sapiens) (UniProt O14656); assay: torsin A mutant lysate binding on microarrays – cell lysate, small-molecule microarray, COS7 lysate, 635/667 nm fluorescence, primary screen (AID 1150); conditions: COS7 hTOR1A mutant lysate, 635 nm fluorescence, higher = more signal;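 note: score pools 667 nm emission and signal to noise measuring lysate protein binding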
# [10] = system: Sonic hedgehog protein (Shh); assay: Sonic hedgehog microarray binding compounds – biochemical, small-molecule microarray, 635/667 nm fluorescence, primary screen (AID 1151); conditions: 635 nm fluorescence, higher = more signal;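 note: Shh protein binding to compounds spotted on small-molecule microarray slides; score combines spot fluorescence intensity with signal-to-noise across triplicate slides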
# [11] = optical density shifts of acrAB sulA E. coli – strain DRC41, OD650, 48 h, E. coli filamentation inducer project, primary screen (AID 1152); conditions: higher = more signal, called active from +8 up or from −8 down;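 note: E. coli MC1000 strain DRC41 lacking acrAB efflux pump and sulA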
# [12] = probe aLefty1 binding on compound microarray – biochemical, small-molecule microarray, 635/667 nm fluorescence, primary screen (AID 1153); conditions: higher = more signal;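 note: score merges spot fluorescence with signal-to-noise ratio from the scanned slide images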
# [13] = plasmodial surface anion channel blockers, osmotic lysis – cell-based, P. falciparum Indochina, OD700, 1 h, primary screen (AID 1154); conditions: P. falciparum Indochina infected RBC osmotic lysis, higher = more signal, called active from +8 up or from −8 down
# [14] = plasmodial surface anion channel blockers, osmotic lysis – cell-based, P. falciparum Indochina, OD700, 2 h, primary screen (AID 1155);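 note: lysis reports solute entry through the parasite surface anion channel PSAC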; conditions: P. falciparum Indochina infected erythrocytes, higher = more signal, called active from +8 up or from −8 down
# [15] = changes in parasitized red cell lysis, either direction – P. falciparum Indochina, OD700, 3 h, PSAC antagonist project, primary screen (AID 1156); conditions: P. falciparum-infected erythrocytes, osmotic lysis, higher = more signal, called active from +8 up or from −8 down
# [16] = plasmodial surface anion channel blockers, osmotic lysis – cell-based, P. falciparum Indochina, OD700, 18 h, primary screen (AID 1157); conditions: P. falciparum Indochina infected erythrocytes, osmotic lysis OD700, 18 h; higher = more signal, called active from +8 up or from −8 down
# [17] = S6 kinase pathway phospho-S6 level changes – cell-based, A549, cytoblot, luminescence, serum-stimulated, primary screen (AID 1158); conditions: 5 h, higher = more signal;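 note: serum-stimulated A549 lung adenocarcinoma cells; signal is phosphorylated S6 detected by cytoblot immunostaining with HRP secondary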
# [18] = biological target: NADPH oxidase 2 (Homo sapiens) (UniProt P04839); assay: compounds shifting NOX2 Amplex Red fluorescence – cell-based, HEK293-NOX2, PMA-stimulated, NOX inhibitor project, primary screen (AID 1159); conditions: 45 min, higher = more signal, called active from +8 up or from −8 down; note: test concentration not given here
# [19] = biological target: NADPH oxidase 4 (Homo sapiens) (UniProt Q9NPH5); assay: compounds shifting NOX4 Amplex Red fluorescence – cell-based, HEK293-NOX4, tetracycline-induced, NOX inhibitor project, primary screen (AID 1160); conditions: HEK293-NOX4, Amplex Red H2O2 fluorescence, 45 min; higher = more signal, called active from +8 up or from −8 down
# [20] = biological target: NADPH oxidase 5 (Homo sapiens) (UniProt Q96PH1); assay: compounds shifting NOX5 Amplex Red fluorescence – cell-based, HEK293-NOX5, NOX inhibitor project, primary screen (AID 1161); conditions: HEK293-NOX5, ionomycin, 45 min, higher = more signal
# Chain of NADPH oxidase 5 (Homo sapiens) (Q96PH1 whole entry, looked up): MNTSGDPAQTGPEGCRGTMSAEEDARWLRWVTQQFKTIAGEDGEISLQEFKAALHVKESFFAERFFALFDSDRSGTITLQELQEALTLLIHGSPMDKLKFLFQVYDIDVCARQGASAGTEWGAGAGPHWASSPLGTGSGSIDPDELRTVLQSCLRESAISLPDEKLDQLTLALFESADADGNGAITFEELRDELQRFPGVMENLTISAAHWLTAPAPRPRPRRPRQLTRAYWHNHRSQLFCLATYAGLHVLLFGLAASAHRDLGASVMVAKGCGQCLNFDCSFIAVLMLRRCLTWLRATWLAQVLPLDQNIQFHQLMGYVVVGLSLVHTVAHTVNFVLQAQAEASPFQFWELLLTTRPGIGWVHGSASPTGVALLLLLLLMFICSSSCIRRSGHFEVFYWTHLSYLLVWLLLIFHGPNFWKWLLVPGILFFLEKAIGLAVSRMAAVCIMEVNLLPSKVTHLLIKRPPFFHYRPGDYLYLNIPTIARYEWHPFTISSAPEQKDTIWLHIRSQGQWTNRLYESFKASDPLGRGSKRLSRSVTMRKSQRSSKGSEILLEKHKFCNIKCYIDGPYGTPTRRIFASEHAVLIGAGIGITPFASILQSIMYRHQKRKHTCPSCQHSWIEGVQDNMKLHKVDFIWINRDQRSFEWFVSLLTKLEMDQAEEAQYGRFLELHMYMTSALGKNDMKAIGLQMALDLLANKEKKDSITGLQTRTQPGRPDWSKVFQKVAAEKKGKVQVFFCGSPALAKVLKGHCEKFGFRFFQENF
# Chain of Streptavidin (Streptomyces avidinii) (P22629 whole entry, looked up): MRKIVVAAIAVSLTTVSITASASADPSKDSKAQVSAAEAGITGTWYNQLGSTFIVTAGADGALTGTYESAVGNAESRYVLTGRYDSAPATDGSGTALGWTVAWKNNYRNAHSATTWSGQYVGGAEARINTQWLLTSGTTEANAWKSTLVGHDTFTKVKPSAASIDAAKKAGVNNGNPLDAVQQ
# Chain of Torsin-1A (Homo sapiens) (O14656 whole entry, looked up): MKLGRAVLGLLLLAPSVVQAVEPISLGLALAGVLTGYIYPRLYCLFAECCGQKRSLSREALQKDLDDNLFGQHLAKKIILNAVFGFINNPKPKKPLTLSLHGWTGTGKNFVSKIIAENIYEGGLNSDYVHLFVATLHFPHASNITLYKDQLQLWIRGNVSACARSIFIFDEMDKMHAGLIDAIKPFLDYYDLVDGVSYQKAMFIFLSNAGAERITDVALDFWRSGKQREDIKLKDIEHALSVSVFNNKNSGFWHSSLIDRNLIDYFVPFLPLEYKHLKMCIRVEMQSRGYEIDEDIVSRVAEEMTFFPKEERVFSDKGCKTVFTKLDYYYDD
# Chain of NADPH oxidase 4 (Homo sapiens) (Q9NPH5 whole entry, looked up): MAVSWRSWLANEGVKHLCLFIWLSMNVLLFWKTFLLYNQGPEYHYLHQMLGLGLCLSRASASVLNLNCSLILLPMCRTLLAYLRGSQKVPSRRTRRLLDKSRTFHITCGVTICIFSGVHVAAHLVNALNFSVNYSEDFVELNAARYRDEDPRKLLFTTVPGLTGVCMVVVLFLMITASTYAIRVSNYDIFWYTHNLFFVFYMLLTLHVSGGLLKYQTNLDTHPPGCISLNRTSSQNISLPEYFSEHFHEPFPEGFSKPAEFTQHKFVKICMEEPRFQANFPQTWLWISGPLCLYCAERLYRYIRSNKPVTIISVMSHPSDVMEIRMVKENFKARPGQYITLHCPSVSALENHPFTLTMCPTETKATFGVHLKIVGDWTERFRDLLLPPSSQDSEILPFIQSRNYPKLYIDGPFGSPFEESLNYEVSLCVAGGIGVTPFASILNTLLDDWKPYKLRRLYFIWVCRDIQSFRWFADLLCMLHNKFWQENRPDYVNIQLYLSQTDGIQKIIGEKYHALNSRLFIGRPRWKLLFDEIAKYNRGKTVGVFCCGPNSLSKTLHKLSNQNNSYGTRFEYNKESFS
# Chain of NADPH oxidase 2 (Homo sapiens) (P04839 whole entry, looked up): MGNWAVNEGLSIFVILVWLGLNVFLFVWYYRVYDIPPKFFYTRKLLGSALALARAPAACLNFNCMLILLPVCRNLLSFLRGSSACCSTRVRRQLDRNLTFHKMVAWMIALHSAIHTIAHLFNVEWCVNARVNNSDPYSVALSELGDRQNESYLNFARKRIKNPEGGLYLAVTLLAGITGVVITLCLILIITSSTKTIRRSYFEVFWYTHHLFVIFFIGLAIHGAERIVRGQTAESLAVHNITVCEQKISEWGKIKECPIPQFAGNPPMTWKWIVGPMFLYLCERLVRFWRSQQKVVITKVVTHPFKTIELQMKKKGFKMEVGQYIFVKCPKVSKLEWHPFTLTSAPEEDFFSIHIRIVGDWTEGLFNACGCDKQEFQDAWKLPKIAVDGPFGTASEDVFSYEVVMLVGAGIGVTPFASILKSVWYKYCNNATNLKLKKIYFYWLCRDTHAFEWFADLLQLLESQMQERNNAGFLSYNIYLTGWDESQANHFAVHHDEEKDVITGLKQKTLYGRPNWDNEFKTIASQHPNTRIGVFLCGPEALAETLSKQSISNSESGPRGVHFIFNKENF
Compound,composite z-score [1],z-score [2],z-score [3],z-score [4],z-score [5],composite z-score [6],composite z-score [7],composite z-score (Torsin-1A (Homo sapiens) [8]),composite z-score (Torsin-1A (Homo sapiens) [9]),composite z-score [10],z-score [11],composite z-score [12],z-score [13],z-score [14],z-score [15],z-score [16],z-score [17],z-score [18],z-score [19],z-score [20]
CC(C)N1C(=O)C[C@@](C(=O)NCC(F)(F)F)(c2ccc([N+](=O)[O-])cc2)[C@H]1c1ccc(CO)cc1,-0.492,-4.06 (inactive),-1.76 (inactive),-0.761 (inactive),-1.24 (inactive),0.14,-0.128,0.894,0.0412,1.24,1.09 (inactive),-0.101,0.642 (inactive),-0.558 (inactive),0.533 (inactive),-1.68 (inactive),2.47,0.271 (inactive),0.465 (inactive),-0.127
CN1C=C(C(=O)OCCS(C)(=O)=O)C(C(=O)OCCS(C)(=O)=O)=CC(c2ccc(CO)cc2)=CC1C1CC1 (stereo not given),0.0929,-0.95 (inactive),0.706 (inactive),-0.205 (inactive),-0.507 (inactive),-0.0005,0.149,0.738,0.5,0.457,0.225 (inactive),-0.147,11.3 (active),1.46 (inactive),-0.107 (inactive),0.897 (inactive),0.116,-2.88 (inactive),-1.13 (inactive),-2.52
COc1cc2c(cc1OC)CN(C(=O)[C@@H]1[C@H]3C(=O)O[C@H](c4ccccc4)[C@H](c4ccccc4)N3[C@H](c3ccccc3OCCO)[C@@]13C(=O)Nc1ccc(C#CCCO)cc13)CC2,0.283,-1.65 (inactive),0.219 (inactive),0.505 (inactive),-0.988 (inactive),0.442,0.196,0.0499,0.344,1.13,0.761 (inactive),0.751,2.28 (inactive),1.05 (inactive),0.85 (inactive),0.565 (inactive),0.212,1.29 (inactive),1.15 (inactive),0.301
CC(C)N1C(=O)[C@@]2(Cc3ccccc31)c1ccccc1C(=O)N(Cc1ccccc1Cl)[C@H]2c1ccc(CO)cc1,-0.515,-2.27 (inactive),-1.68 (inactive),0.389 (inactive),-0.389 (inactive),-0.136,-0.29,-1.47,-0.848,-1.25,0.581 (inactive),-0.17,-0.0086 (inactive),-0.513 (inactive),1.23 (inactive),-1.78 (inactive),1.17,0.16 (inactive),0.946 (inactive),1.04
COc1ccc(-c2cc3c(c(-c4ccc(Oc5ccccc5)cc4)n2)[Si](C(C)C)(C(C)C)OC3)cn1,-0.394,-1.11 (inactive),-0.0233 (inactive),-0.127 (inactive),-0.0129 (inactive),0.114,0.038,-0.664,-0.336,1.08,-1.14 (inactive),0.0004,2.85 (inactive),1.54 (inactive),0.208 (inactive),0.85 (inactive),-0.837,0.476 (inactive),0.412 (inactive),0.179
C[N+](C)(C)CCCCCCNC(=O)[C@@H]1C[C@@H]2C(=O)N[C@@H](Cc3ccccc3)C(=O)N2[C@@H]1c1cccc(OCCO)c1,0.122,-0.428 (inactive),-0.573 (inactive),-1.22 (inactive),-1.04 (inactive),0.0123,-0.0918,0.787,1.51,1.92,1.49 (inactive),0.0588,10.1 (active),1.34 (inactive),1.42 (inactive),0.349 (inactive),0.0757,1.39 (inactive),1.66 (inactive),1.05
CO[C@H]1O[C@H](CO)[C@@H](OC(=O)Nc2cccc(F)c2)[C@H](OC(=O)Nc2ccccc2)[C@@H]1OC(=O)Nc1ccccc1,0.343,-5.79 (inactive),-0.125 (inactive),-0.459 (inactive),-0.74 (inactive),0.255,0.289,0.434,0.505,1.17,-1.17 (inactive),0.22,8.61 (active),1.93 (inactive),-0.476 (inactive),1.4 (inactive),0.646,-1.12 (inactive),-0.322 (inactive),-1.08
COCCCNC(=O)[C@@]1(C)c2ccccc2C(=O)N(C(C)C)[C@H]1c1ccc(CO)cc1,0.292,0.169 (inactive),0.0334 (inactive),0.234 (inactive),0.174 (inactive),0.889,0.143,-0.277,0.776,1.38,-0.794 (inactive),0.163,0.877 (inactive),-0.057 (inactive),0.386 (inactive),0.743 (inactive),-0.504,-0.636 (inactive),0.43 (inactive),-0.249
C[N+](C)(C)CCCC[C@@H]1NC(=O)[C@H]2C[C@@H](C(=O)NCCCCCCNC(=O)CS)[C@@H](c3cccc(OCCO)c3)N2C1=O,-0.298,0.2 (inactive),-0.635 (inactive),-0.683 (inactive),0.0114 (inactive),-0.667,-0.21,-0.182,-0.14,-0.396,0.415 (inactive),0.0774,3.29 (inactive),0.679 (inactive),1.8 (inactive),0.0805 (inactive),0.0934,1.18 (inactive),0.639 (inactive),1.24
